The results in this text go back to PubChem BioAssay (NCATS).

The nature of test [1]: qHTS of Trypanosoma Brucei Inhibitors: LOPAC Validation (AID 624147). Also: potency is read from the fitted curve at half-maximal effect. The procedure, abridged:
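T. brucei PYK with substrate was exposed to pin-transferred compounds across a concentration series, then started with 130 uM ADP (final). After 45 min at room temperature, Kinase-Glo Plus luminescence was read, normalized and curve-fitted.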

Test [2] concerns the target Glucagon-like peptide 1 receptor (Homo sapiens) (UniProt P43220). Briefly: qHTS of GLP-1 Receptor Agonists: LOPAC Validation (AID 624148).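 Also: 0% is about no effect; higher luminescence signal means agonism.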 The procedure, abridged:
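HEK293 cells stably co-expressing a cAMP-responsive luciferase reporter and a hypersensitive GLP-1R were plated 12 h at 37 °C and exposed to compounds for 4-6 hr at 37 °C, 5% CO2. Luminescence was read 12 min after adding detection reagent.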
On the technique in general: In qHTS, concentration-response curves come from the screen itself.

The nature of test [3]: qHTS of Nrf2 Activators: LOPAC Validation (AID 624149). Also: 0% is about no effect. In short, it runs like this: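 ARE reporter activation measured in AREc32 firefly luciferase cells after 24 hr compound exposure; Steady-Glo luminescence.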
A short description of test [4]: HTS Assay for Allosteric Antagonists of the Human D2 Dopamine Receptor: Hit Validation in HTRF (AID 624455).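 Also: stable D1 dopamine receptor cell line scored for blocking the D1 response; % is scaled to controls: 0 for no effect and ±100 for the full control effect.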 The procedure, abridged: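 Signal from an HTRF read-out in D1-expressing stable cells gave hit activity as inhibition of the D1 response.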
(In general: Time-resolved FRET reads energy transfer from a long-lived donor to a nearby acceptor.)

Test [5] is described as follows: Cytotoxicity counterscreen for NFkB agonists and antagonists (AID 624476;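 also: cells exposed to compound for 48 hours; % is scaled to controls: 0 for no effect and ±100 for the full control effect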). (In general: Counterscreens check selectivity or assay interference.)
Test [6] in a line: qHTS Assay for Identification of Small Molecule Agonists for NFkB Signaling Pathway. (AID 624478).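 Also: compounds tested together with TNF alpha at its EC50 of 10 pM; 0% is about no effect.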 In short, it runs like this: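 Cells carrying an NFkB response element-driven beta-lactamase gene are co-treated with compound and 10 pM TNF alpha for 5 h, and reporter activity is then read as 460 and 530 nm fluorescence.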
The nature of test [7]: Cell Proliferation Assay against the TMD8 Cell Line (AID 651645).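 Also: cells exposed to compound for 48 h before reading.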 The note with it: TMD8 DLBCL cell line proliferation/viability; at 46.1 µM (top of the series) unless noted. The procedure, abridged:
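500 TMD8 cells/well, RPMI + Glutamax, no phenol red, 5% FBS; cpd added immediately; 48 h, 37C, 5% CO2; CellTiter-Glo, luminescence. Controls: DMSO = 100%, bortezomib 9.2 uM final = 0%.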

Test [8] can be described thus: Cell Proliferation Assay against the HBL1 Cell Line (AID 651646).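 Also: cells exposed to compound for 48 h before reading.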 The note with it: HBL1 DLBCL cells; at 46.1 µM (top of the series) unless noted. In short, it runs like this: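 500 log-phase HBL1 cells per well in phenol red-free RPMI with 5% FBS were treated with compounds for 48 h at 37 °C, 5% CO2. Viability was read by CellTiter-Glo luminescence, normalized to DMSO (100%) and 9.2 uM bortezomib final (0%).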

Test [9] is described as follows: Cell Proliferation Assay against the TMD8 Cell Line (Caspase readout at 16 hrs) (AID 651712). In short, it runs like this:
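TMD8 cells (500/well) in phenol-red-free RPMI with glutamine, 5% FBS, were exposed to compounds for 16 h at 37 °C. Caspase 3/7 activation was read by Caspase-Glo luminescence; percent activity normalised to DMSO (0%) and 9.2 uM bortezomib final (100%).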

Test [10] is described as follows: Cell Proliferation Assay against the TMD8 Cell Line (Caspase readout at 8 hrs) (AID 651713). In short, it runs like this:
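Percent activity derived from Caspase-Glo signal, DMSO set to 0% and bortezomib (9.2 uM final) to 100%. TMD8 cells were exposed to compound for 8 h in RPMI with 5% FBS.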

Test [11] in a line: qHTS Assay for Identification of Small Molecule Antagonists for NFkB Signaling Pathway. (AID 624479; calls by dose curve;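 also: pathway stimulated with TNF alpha; % is scaled to controls: 0 for no effect and ±100 for the full control effect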).
Test [12] can be described thus: S16 Schwann cell PMP22 intronic element beta-lactamase assay (AID 624044; calls by dose curve;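 also: 0% = DMSO and -100% = potassium clavulanate positive control; nearly all actives have a fitted effect of over 15% in size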). The procedure, abridged:
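Rat S16 Schwann cells with beta-Lac driven by a PMP22 intronic element, compound-treated 24 h at 37 °C. LiveBLAzer FRET B/G read: 460 nm normalized to potassium clavulanate vs DMSO; 535 nm FRET as viability; concentration-effect curves classified.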

Test [13] in a line: qHTS assay for small molecule agonists of the antioxidant response element (ARE) signaling pathway (AID 651741; active = well fitted activation curve with a large enough effect in the signal ratio; the % refers to the signal ratio; also: potency is read from the fitted curve at half-maximal effect). In short, it runs like this: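 ARE-bla HepG2 cells (beta-lactamase reporter under ARE control) were plated at 2,000 cells/well, preincubated 5 h at 37 C/5% CO2, then treated with DMSO-dissolved compounds for 16 h at 37 C; LiveBLAzer B/G FRET substrate added, fluorescence read after 2 h at room temperature.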

Test [14] is described as follows: qHTS assay for small molecule activators of the p53 signaling pathway (AID 651743; active = well fitted activation curve with a large enough effect in the signal ratio, not every such curve was filed as active; the % refers to the signal ratio; also: % of control where 0% means no effect). The note with it: HCT-116 p53RE-bla, beta-lactamase FRET ratio, 16 h; activation: stronger effect = higher value. In short, it runs like this: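 p53RE-bla HCT-116 cells with a stably integrated beta-lactamase reporter under p53 response elements were plated, rested 5 hours at 37 C/5% CO2, then exposed to compounds in DMSO for 16 hours at 37 C. LiveBLAzer B/G FRET substrate was read after 2 hours at room temperature.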

Test [15] in a line: qHTS assay for environmental chemicals that activate the Aryl hydrocarbon Receptor (AhR) signaling pathway (AID 651777). Also: % of control where 0% means no effect; nearly all actives have a fitted effect of over 15% in size. The note with it: 1A2-DRE human hepatoma cells, luciferase, 24 h; activation: stronger effect = higher value. The procedure, abridged: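 Luminescence (One-Glo, 30 min, room temperature) reports AhR-driven luciferase in stably transfected human hepatoma cells bearing DRE and CYP1A2 promoter. Cells (1,200/well) were treated with compound for 24 hr at 37 C in qHTS format.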

Records with an inconclusive call do not appear. Calls of active or inactive are those of the source. Unless noted, calls follow the shape of the dose curve; as a rule, active = well fitted curve in the direction sought with a large enough effect; inconclusive = small, poorly fitted or top-dose-only effect, or another doubt; inactive = no such curve, though single readings can be large; an effect the other way counts as inactive or inconclusive.

Chain of Glucagon-like peptide 1 receptor (Homo sapiens) (P43220 whole entry, looked up): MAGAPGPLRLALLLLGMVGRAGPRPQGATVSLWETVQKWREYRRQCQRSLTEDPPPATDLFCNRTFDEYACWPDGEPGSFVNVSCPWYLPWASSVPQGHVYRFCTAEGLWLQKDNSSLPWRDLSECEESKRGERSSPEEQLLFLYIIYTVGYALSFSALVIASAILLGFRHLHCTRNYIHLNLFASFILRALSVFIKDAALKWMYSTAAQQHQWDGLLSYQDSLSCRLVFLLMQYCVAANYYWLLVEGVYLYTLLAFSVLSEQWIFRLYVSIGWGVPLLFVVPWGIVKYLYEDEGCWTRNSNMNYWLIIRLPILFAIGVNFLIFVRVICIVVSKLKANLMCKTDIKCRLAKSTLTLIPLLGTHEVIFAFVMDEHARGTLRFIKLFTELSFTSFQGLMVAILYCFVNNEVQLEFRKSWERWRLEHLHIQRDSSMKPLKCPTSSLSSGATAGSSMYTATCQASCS

On to `O=C1NC(=O)C(c2ccccc2[N+](=O)[O-])=C1Nc1ccc(O)c(Cl)c1`, for which the Potency result in test [1] was “inactive”. Also, the call in test [2] and in test [3] was inactive.
Consider `COc1cc2nc(N3CCN(C(=O)C4CCCO4)CC3)nc(N)c2cc1OC` (centres undefined), for which the Potency entry in [1] was “inactive”. Also, the outcome in [2], in test [3] and in [4] was inactive.
Regarding `CC(=O)O[C@H]1C(=O)[C@@]2(C)C([C@H](OC(=O)c3ccccc3)[C@]3(O)C[C@H](OC(=O)[C@H](O)[C@@H](NC(=O)c4ccccc4)c4ccccc4)C(C)=C1C3(C)C)[C@]1(OC(C)=O)CO[C@@H]1C[C@@H]2O` (some centres undefined), the Potency entry in test [1] is “inactive”. The compound was classed as inactive in [2], in test [3] and in test [4].
As to `O=C(O)c1cccnc1Nc1cccc(C(F)(F)F)c1`, the Potency entry in test [1] is “inactive”. Also, the result in [2], in [3] and in test [4] was inactive.
For the compound `Nc1nc(OCc2ccccc2)c2[nH]cnc2n1`, the Potency entry in test [1] was “inactive”. In addition, the result in test [2], in test [3] and in [4] was inactive.
With `O=C(CCc1ccc(O)cc1)c1c(O)cc(O)cc1O`, in test [1], the Potency entry was “inactive”. Moreover, the compound was called inactive in test [2], in test [3] and in test [4].
Consider `O=c1cc(N2CCOCC2)oc2c(-c3ccccc3)cccc12`, for which the Potency result in [1] is “inactive”. Besides, the outcome in test [2], in test [3] and in [4] was inactive.
Take `NNc1nncc2ccccc12`: the Potency entry in [1] was “inactive”. Besides, the compound was classed as inactive in [2], in test [3] and in test [4].
`O=c1ccc2ccc(O)c(O)c2o1`: the Potency result in test [1] was “inactive”. The outcome in [2], in test [3] and in test [4] was inactive.
`Nc1nc(N)c(N=O)c(OCC2CCCCC2)n1`: in test [1], the Potency result was “inactive”. For the same compound, the result in test [2], in test [3] and in [4] was inactive.
As to `Oc1ccc(-c2nc(-c3ccc(F)cc3)c(-c3ccncc3)[nH]2)cc1`, the Potency entry in [1] is “inactive”. Moreover, the outcome in [2], in [3] and in [4] was inactive.
Turning to `C[C@@H](N)C1CCC(C(=O)Nc2ccncc2)CC1` (some centres undefined), the Potency result in test [1], in test [5], in test [9] and in test [10] was “inactive” throughout. Further, the call in test [2], in test [3] and in test [6] was inactive. Further, the viability (% of control) in test [7] was determined as 91.3%. Further, in [8], the viability, percent of control is 95.4%.
`COc1cc2c(cc1OC)C1CC(=O)C(CC(C)C)CN1CC2` (centres undefined): the Potency entry in test [1] was “inactive”. Moreover, the compound was called inactive in [2] and in test [3].
As to `OC(CN1CCN(c2cccc(Cl)c2)CC1)C(c1ccccc1)c1ccccc1` (centres undefined), the Potency result in test [1] was “inactive”. The result in test [2], in [3] and in [4] was inactive.
`O=C(c1ccccc1)c1ccc2n1CCC2C(=O)O` (centres undefined): the Potency entry in [1] is “inactive”. Also, the call in test [2], in [3] and in test [4] was inactive.
Turning to `COc1ccc2cc([C@H](C)C(=O)O)ccc2c1`, in [1], the Potency entry is “inactive”. The outcome in test [2] and in [3] was inactive.
As to `CC(=O)N1CCN(c2ccc(OC[C@H]3CO[C@](Cn4ccnc4)(c4ccc(Cl)cc4Cl)O3)cc2)CC1`, the Potency result in [1] was “inactive”. In addition, the outcome in [2], in test [3] and in test [4] was inactive.
On to `CCOC(=O)C(C)Oc1cccc2c(=O)n(CC(=O)Nc3ccc4c(c3)OCCO4)ccc12` (centres undefined), for which the Potency entry in test [1], in [5], in test [11], in [9] and in [10] was “inactive” throughout. The call in [2], in test [3], in test [4] and in [6] was inactive. Besides, in test [7], the viability (% of control) worked out at 109%. Also, the viability, percent of control in test [8] came out at 108%.
Turning to `C[C@H](Cc1ccc(O)c(O)c1)[C@@H](C)Cc1ccc(O)c(O)c1`, in [1], the Potency was 12 µM (active). The call in test [2], in [3] and in [4] was inactive.
Take `CCCCN(CCCC)CCC(O)c1cc2c(Cl)cc(Cl)cc2c2cc(C(F)(F)F)ccc12` (centres undefined): the Potency result in [12] was “inactive”.
Take `O=C1c2ccccc2-c2n[nH]c3cccc1c23`: the Potency result in test [1] was “inactive”. In addition, the outcome in test [2], in [3] and in test [4] was inactive.
With `O=C1c2c(O)cc(O)cc2OC(c2ccc(O)c(O)c2)C1O` (centres undefined), the Potency entry in [1] was “inactive”. Further, the call in test [2], in [3] and in [4] was inactive.
For `CC1(C)NC(=O)N(c2ccc([N+](=O)[O-])c(C(F)(F)F)c2)C1=O`, the Potency result in [1] was “inactive”. The compound was called inactive in test [2], in test [3] and in test [4]. Moreover, the Potency in test [13] was 54.5 µM (active). The activation in test [14] is 15.1% (inactive); in test [15] it was 1.77% (inactive).
As to `CC1(C)C(=O)N(CCN2CCC(C(=O)c3ccc(F)cc3)CC2)c2ccccc21`, in test [1], the Potency result is “inactive”. The result in test [2], in test [3] and in test [4] was inactive.
Take `NC(=NCc1ccccc1)NC(=O)c1nc(Cl)c(N)nc1N`: in test [1], the Potency result is “inactive”. For the same compound, the result in [2], in [3] and in test [4] was inactive.
Consider `Cc1c(OCC(F)(F)F)ccnc1CS(=O)c1nc2ccccc2[nH]1` (centres undefined), for which the Potency entry in test [1] was “inactive”. For the same compound, the outcome in test [2], in [3] and in [4] was inactive.
As for `COc1ccccc1N1CCN(CCN(C(=O)C2CCCCC2)c2ccccn2)CC1`, the Potency result in test [1] was “inactive”. Further, the call in [2], in test [3] and in test [4] was inactive.
With `O=Nc1c(-c2c(O)[nH]c3cc(Br)ccc23)[nH]c2ccccc12`, the Potency entry in test [1] is “inactive”. The call in test [2], in [3] and in test [4] was inactive.
As for `O=c1c(O)c(-c2ccc(O)cc2O)oc2cc(O)cc(O)c12`, the Potency entry in test [1] is “inactive”. The compound was called inactive in [2], in [3] and in test [4]. The activation in test [14] is -1.48% (inactive); in [15] it was 4.65% (inactive).
With `Nc1ccn([C@@H]2O[C@H](CO)[C@@H](O)C2O)c(=O)n1` (some centres undefined), in test [1], the Potency entry was “inactive”. The result in test [2], in test [3] and in test [4] was inactive.
With `NCCCCNCCCN`, in test [1], the Potency entry is “inactive”. The outcome in [2], in test [3] and in test [4] was inactive.
In the case of `CN(C)CCCC1(c2ccc(F)cc2)OCc2cc(C#N)ccc21` (centres undefined), the Potency result in [1] was “inactive”. The outcome in [2], in test [3] and in test [4] was inactive.
